Source: PubChem BioAssay (NCATS)
Inconclusive results are not listed. The source made the active and inactive calls. Calls follow the shape of the dose curve; as a rule, active = well fitted inhibition curve with a large enough effect; inconclusive = small, poorly fitted or top-dose-only effect; inactive = flat fitted curve, though single readings scatter.

What was measured:
CRL-7250 = normal cell line; experiment: Cytotoxic Profiling of Annotated Libraries Using Quantitative High-Throughput Screening (AID 1296008); conditions: Five cell lines viability, CellTiter-Glo ATP luminescence, 48-72 h; max response: active compounds read low; as to max response: % is scaled to controls: 0 for no effect and ±100 for the full control effect
Method in brief: (§1)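 Compounds were pin-transferred onto cells and incubated 48 or 72 hr at 37 degree Celsius, 95% humidity. CellTiter-Glo was added, plates sat 10 min at room temperature, then ATP-coupled luminescence was imaged as the viability read-out.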

HEK293 = experiment: as above; conditions: Five cell lines viability, CellTiter-Glo ATP luminescence, 48-72 h; max response: active compounds read low
Method in brief: as §1

HaCat [1] = experiment: as above; conditions: Five cell lines viability, CellTiter-Glo ATP luminescence, 48-72 h; max response: active compounds read low
Method in brief: as §1

KB-3-1 = experiment: as above; conditions: Five cell lines viability, CellTiter-Glo ATP luminescence, 48-72 h; max response: active compounds read low
Method in brief: as §1

NIH3T3 = experiment: as above; conditions: Five cell lines viability, CellTiter-Glo ATP luminescence, 48-72 h; max response: active compounds read low
Method in brief: as §1

HACAT [2] = experiment: qHTS assay to identify novel small-molecules to repurpose for Merkel cell carcinoma treatment (AID 1296009); conditions: MCC and control cell lines, CellTiter-Glo viability, 72 h; at 44.8 µM (top of the series) unless noted
Method in brief: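 Luminescence from CellTiter-Glo, read 10 min after addition at room temperature, reported viability following a 72 hr, 37 degree celsius treatment with NPC or MIPE compounds in titration; values normalized to plate controls.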

Measured: max response
Also: nearly all actives have a fitted effect of over 60% in size.

C/C=C(\C)C(=O)OCC1OC(OCC2OC(OC3(CO)OC(CO)C(O)C3O)C(O)C(O)C2O)C(O)C(O)C1O (centres undefined)
inactive: CRL-7250 -0.798% | HEK293 -3.28% | HaCat [1] | KB-3-1 | NIH3T3 | HACAT [2] inactive [at 17.4 µM]

C[C@@H]1O[C@@H](O[C@H]2[C@@H]3C=CO[C@@H](O[C@@H]4O[C@H](CO)[C@@H](O)[C@H](O)[C@H]4O)[C@@H]3[C@@]3(CO)O[C@@H]23)[C@H](O)[C@H](O)[C@H]1OC(=O)/C=C/c1ccc(O)cc1
inactive: CRL-7250 -9.97% | HEK293 1.82% | HaCat [1] | KB-3-1 -5.93% | NIH3T3 -3.44% | HACAT [2] inactive [at 17.4 µM]

CC(C)C[C@H](NC(=O)[C@@H]1O[C@H]1C(=O)O)C(=O)NCCCCN=C(N)N
inactive: CRL-7250 -9.88% | HEK293 -19.1% | HaCat [1] | KB-3-1 2.43% | NIH3T3 0.0799% | HACAT [2]

NC1=NC2(c3cc(NC(=O)c4ccc(F)cn4)ccc3F)COCC2CS1 (centres undefined)
inactive: CRL-7250 3.35% | HEK293 -14.7% | HaCat [1] | KB-3-1 -4.81% | NIH3T3 -8.12% | HACAT [2]

CC(=O)O[C@H]1[C@H](O[C@H]2CC[C@]34C[C@]35CC[C@]3(C)[C@@H]([C@@]6(C)CC[C@@H](C(C)(C)O)O6)[C@@H](O)C[C@@]3(C)[C@@H]5C[C@H](O[C@@H]3O[C@H](CO)[C@@H](O)[C@H](O)[C@H]3O)[C@H]4C2(C)C)OC[C@@H](OC(C)=O)[C@@H]1O
inactive: CRL-7250 -0.709% | HEK293 -4% | HaCat [1] | KB-3-1 | NIH3T3 1.91% | HACAT [2]

COc1ccccc1Oc1c(NS(=O)(=O)c2ccc(C)cn2)nc(-c2ccncc2)nc1OC
inactive: CRL-7250 3.94% | HEK293 -4.09% | HaCat [1] | KB-3-1 | NIH3T3 0.566% | HACAT [2]

CC1CCC2C(C)(C)[C@H](O)CC[C@]2(C)C12Cc1c(O)cc3c(c1O2)CN(C(CCC(=O)O)C(=O)O)C3=O (some centres undefined)
inactive: CRL-7250 -1.74% | HEK293 0.0488% | HaCat [1] | KB-3-1 | NIH3T3 3.99% | HACAT [2] inactive [at 17.4 µM]

COc1ccc(/C=C/C(=O)N2CCCC2)cc1
inactive: CRL-7250 1.09% | HEK293 2.31% | HaCat [1] | KB-3-1 2.27% | NIH3T3 -2.69% | HACAT [2]

CC(=O)NC(Cc1c[nH]c2ccccc(=O)c12)C(=O)O (centres undefined)
inactive: CRL-7250 -6.01% | HEK293 1.04% | HaCat [1] | KB-3-1 | NIH3T3 1.4% | HACAT [2]

C/C=C1/[C@H](O[C@@H]2O[C@H](CO)[C@@H](O)[C@H](O)[C@H]2O)OC=C(C(=O)OC)[C@H]1CC(=O)OCCc1ccc(OC(=O)C[C@@H]2C(C(=O)OC)=CO[C@@H](O[C@@H]3O[C@H](CO)[C@@H](O)[C@H](O)[C@H]3O)/C2=C/C)cc1
inactive: CRL-7250 -8.75% | HEK293 -1.34% | HaCat [1] | KB-3-1 | NIH3T3 2.32% | HACAT [2] inactive [at 9.27 µM]

CC(=O)O[C@@H]1[C@H](O[C@@H]2OC[C@](O)(CO)[C@H]2O)[C@@H](O[C@@H]2O[C@@H](C)[C@H](O)[C@@H](O[C@@H]3O[C@H](CO)[C@@H](O)[C@H](O)[C@H]3O)[C@H]2O)[C@H](OC(=O)[C@]23CCC(C)(C)C[C@H]2C2=CCC4[C@@]5(C)C[C@H](O)[C@H](O[C@@H]6O[C@H](C(=O)O)[C@@H](O)[C@H](O)[C@H]6O)[C@@](C)(C(=O)O)C5CC[C@@]4(C)[C@]2(C)CC3)O[C@@H]1C (some centres undefined)
inactive: CRL-7250 -6.6% | HEK293 -7.53% | HaCat [1] | KB-3-1 3.25% | NIH3T3 | HACAT [2] inactive [at 9.27 µM]

C=C1CCC2[C@](C)(CCC[C@]2(C)C(=O)O)[C@H]1CC/C(C)=C/C(=O)OC (some centres undefined)
inactive: CRL-7250 -5.17% | HEK293 -8.16% | HaCat [1] | KB-3-1 | NIH3T3 0.39% | HACAT [2]

C/C=C(/C)C(=O)O[C@H]1C[C@]2(C)O[C@@H]2[C@@H](OC(C)=O)[C@@]2(C)CC[C@@](O)(C(C)C)[C@H]12
inactive: CRL-7250 | HEK293 -3.47% | HaCat [1] | KB-3-1 -1.06% | NIH3T3 -1.87% | HACAT [2]

COc1ccnc(CCc2nc3ncccc3[nH]2)c1
inactive: CRL-7250 -4.02% | HEK293 -80.6% | HaCat [1] | KB-3-1 | NIH3T3 3.19% | HACAT [2]

NC(=O)[C@H](Cc1ccccc1)NC(=O)[C@H](CCCN=C(N)N)NC(=O)C12CC3CC(CC(C3)C1)C2
inactive: CRL-7250 -2.98% | HEK293 -11.4% | HaCat [1] | KB-3-1 | NIH3T3 | HACAT [2] inactive [at 9.27 µM]

O=C(NC1CCN(CC(F)(F)F)CC1)c1ccc(-c2cccc(F)c2)nc1
inactive: CRL-7250 | HEK293 -11% | HaCat [1] | KB-3-1 -3.14% | NIH3T3 | HACAT [2]

CC1C2=CC(=O)OC2(O)CC2C1C(O)CC1C(C)(CO)CCCC21C (centres undefined)
inactive: CRL-7250 | HEK293 2.57% | HaCat [1] | KB-3-1 0.829% | NIH3T3 | HACAT [2]

CC[C@H](NC(=O)c1c(O)c(-c2ccccc2)nc2ccccc12)c1ccccc1
inactive: CRL-7250 | HEK293 -9.53% | HaCat [1] | KB-3-1 -1.35% | NIH3T3 | HACAT [2]

C[C@@H]1CC[C@]2(C(=O)O[C@@H]3O[C@H](CO[C@@H]4O[C@H](CO)[C@@H](O[C@@H]5O[C@@H](C)[C@H](O)[C@@H](O)[C@H]5O)[C@H](O)[C@H]4O)[C@@H](O)[C@H](O)[C@H]3O)CC[C@]3(C)C(=CCC4[C@@]5(C)C[C@@H](O)[C@H](O)[C@@](C)(CO)C5CC[C@]43C)C2[C@H]1C (some centres undefined)
inactive: CRL-7250 -0.89% | HEK293 -0.975% | HaCat [1] | KB-3-1 3.97% | NIH3T3 1.43% | HACAT [2] inactive [at 9.27 µM]

CC(C)c1c(NC(=O)Nc2ccc(Cl)cc2)c(=O)n(-c2ccccc2)n1C
inactive: CRL-7250 -6% | HEK293 -5.54% | HaCat [1] | KB-3-1 -6.5% | NIH3T3 -1.6% | HACAT [2]

O=C(/C=C/c1ccc(O)c(O)c1)O[C@H]1[C@@H]2C=CO[C@@H](O[C@@H]3O[C@H](CO)[C@@H](O)[C@H](O)[C@H]3O)[C@@H]2[C@@]2(CO)O[C@@H]12
inactive: CRL-7250 -3.33% | HEK293 -6.64% | HaCat [1] | KB-3-1 | NIH3T3 -4.11% | HACAT [2] inactive [at 17.4 µM]

Cc1oc2nc3c(c(NC(=O)CN4CCCC4=O)c2c1C)CCCC3
inactive: CRL-7250 3.82% | HEK293 -1.01% | HaCat [1] | KB-3-1 8.69% | NIH3T3 | HACAT [2]

COc1ccc(NC(=O)c2ccc(-c3ccc(C(N)=O)cc3C)cc2)cc1N1CCN(C)CC1
inactive: CRL-7250 -5.67% | HEK293 -78.4% | HaCat [1] | KB-3-1 1.64% | NIH3T3 4.28% | HACAT [2]

CCCO[C@@H]1O[C@H](CO)[C@@H](O)[C@H](O)[C@H]1O[C@@H]1OC[C@@H](O)[C@H](O)[C@H]1O
inactive: CRL-7250 1.31% | HEK293 -4.21% | HaCat [1] | KB-3-1 9.26% | NIH3T3 -1.11% | HACAT [2]
